Consider 42 molecules from article PMC4336329 (PLoS ONE, 2015).

Out of some 310,000 compounds screened, about 14,000 (4.5%) showed an effect of 50% or more. The effect is printed as a negative number. This is one part of a sample in which strong results are shown more often than they occur.
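Note: peak tail current of the secondary pulse compared with the same well before compound.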

The assay deals with human ether-à-go-go-related gene (hERG) potassium channel (human, UniProt Q12809). Put plainly: primary screen, population patch clamp on CHO cells stably expressing hERG; higher = less effect of the substance.
Sequence of human ether-à-go-go-related gene (hERG) potassium channel (Q12809 whole entry, looked up): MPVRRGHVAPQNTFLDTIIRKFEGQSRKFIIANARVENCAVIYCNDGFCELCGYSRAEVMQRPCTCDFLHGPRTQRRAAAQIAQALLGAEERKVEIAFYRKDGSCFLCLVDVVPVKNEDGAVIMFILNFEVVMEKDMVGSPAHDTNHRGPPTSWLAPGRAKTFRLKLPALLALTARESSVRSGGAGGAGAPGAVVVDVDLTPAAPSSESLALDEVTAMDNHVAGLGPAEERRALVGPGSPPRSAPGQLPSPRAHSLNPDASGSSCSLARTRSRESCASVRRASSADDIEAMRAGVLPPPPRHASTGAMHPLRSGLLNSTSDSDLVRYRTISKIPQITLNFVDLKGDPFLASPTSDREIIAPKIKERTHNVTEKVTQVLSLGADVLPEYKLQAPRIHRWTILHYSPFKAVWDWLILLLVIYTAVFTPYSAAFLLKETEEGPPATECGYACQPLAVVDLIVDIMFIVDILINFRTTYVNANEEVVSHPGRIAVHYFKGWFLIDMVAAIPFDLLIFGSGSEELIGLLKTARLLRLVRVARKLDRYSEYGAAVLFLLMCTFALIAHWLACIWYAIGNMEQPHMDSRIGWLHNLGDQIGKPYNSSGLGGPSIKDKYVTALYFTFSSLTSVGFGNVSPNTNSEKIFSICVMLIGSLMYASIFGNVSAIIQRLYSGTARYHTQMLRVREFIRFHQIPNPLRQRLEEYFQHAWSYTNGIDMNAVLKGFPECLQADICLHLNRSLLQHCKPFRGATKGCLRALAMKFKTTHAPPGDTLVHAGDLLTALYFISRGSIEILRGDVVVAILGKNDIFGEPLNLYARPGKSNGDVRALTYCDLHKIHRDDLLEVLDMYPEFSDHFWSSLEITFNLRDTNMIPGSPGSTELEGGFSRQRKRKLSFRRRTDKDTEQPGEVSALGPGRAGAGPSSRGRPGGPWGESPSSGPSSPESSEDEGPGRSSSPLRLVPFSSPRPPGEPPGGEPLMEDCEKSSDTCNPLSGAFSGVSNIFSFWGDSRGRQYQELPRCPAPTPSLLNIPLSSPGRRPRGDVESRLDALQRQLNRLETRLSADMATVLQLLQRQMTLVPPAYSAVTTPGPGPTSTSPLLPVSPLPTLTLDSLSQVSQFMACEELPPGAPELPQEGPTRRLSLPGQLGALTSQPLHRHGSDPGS
As for `COc1ccc(/C(O)=C2/C(=O)C(=O)N(CCN(C)C)C2c2ccc(F)cc2)cc1Cl` (stereo not drawn), the “hERG current change (%, negative = inhibition) at 10uM” value is 13.8%.
In the case of `Cc1nc2cc(-c3ccccc3)nn2c(C)c1CCC(=O)NCc1ccco1`, the “hERG current change (%, negative = inhibition) at 10uM” value was found to be -37.4%.
With `COc1cc(C(=O)NC2Cc3ccccc3C2)ccc1OC1CCN(C(C)=O)CC1`, the “hERG current change (%, negative = inhibition) at 10uM” value is reported as 4.22%.
Regarding `CCNC(=S)N/N=C/c1c(Cl)cccc1Cl`, the “hERG current change (%, negative = inhibition) at 10uM” value is 18.1%.
As for `O=C(O)c1cc(-c2cccc(Cl)c2)nc2nc(N3CCCCC3)sc12`, the “hERG current change (%, negative = inhibition) at 10uM” value came out at 8.18%.
Under `COC(=O)Cc1cc(=O)oc2cc(O)ccc12` stands 5.29%; under `CC1CN(C(=O)CCC(=O)NC2CCCCC2)c2ccccc2S1` (stereo not drawn), -19.5%; under `CN(CC(O)COc1ccc(S(=O)(=O)N2CCOCC2)cc1)C1CCCCC1` (stereo not drawn), -6.74%.
For the molecule `O=C(NC1CCCCC1)C(c1ccc(F)cc1)N(C(=O)c1csnn1)C1CC1` (stereo not drawn), the “hERG current change (%, negative = inhibition) at 10uM” value is listed as 13.2%.
Under `COc1ccc(N(CC(=O)Nc2ccc(F)c(F)c2)S(=O)(=O)c2c(C)[nH]c(=O)[nH]c2=O)cc1` stands 19.9%; under `Br.CCCCCCn1c2c(c(=N)c3c1CCC3)CCC2`, -76.5%.
Under `CCCN1CCN(C(=O)c2ccc(Sc3ccc(C)cc3)c(NC(C)=O)c2)CC1` stands -50.6%.
Under `Clc1ccc(OCCNCCc2ccccc2)cc1.O=C(O)C(=O)O` stands -73.7%; under `CN(C)c1ccc(NC(=O)CN2C3CCCC2CC(NC(=O)c2ccccc2)C3)cc1` (stereo not drawn), -65.3%.
For `Cc1nn(CC(=O)N2CCN(c3ccccc3)CC2)c(C)c1[N+](=O)[O-]`, the “hERG current change (%, negative = inhibition) at 10uM” value is -9.49%.
With `Cc1ccc(C2(C)NC(=O)N(CC(=O)Nc3cc(C)on3)C2=O)cc1` (stereo not drawn), the “hERG current change (%, negative = inhibition) at 10uM” value came to -10.7%.
Take `CCOC(=O)c1cnc2c(cnn2C)c1Oc1ccc(OC)cc1`: the “hERG current change (%, negative = inhibition) at 10uM” value is reported as -43%.
Take `CC(C)Cc1ccc(CN2CCCC(NC(=O)CCn3cnnn3)C2)cc1` (stereo not drawn): the “hERG current change (%, negative = inhibition) at 10uM” value stood at -46.2%.
To `CCc1cc2c(s1)N(CC(=O)OC)C(=O)CN=C2c1ccccc1OC` belongs 10.7%; to `CCOC(=O)C1CCN(S(=O)(=O)c2cccc(-c3csc(C)n3)c2)CC1`, -53.5%.
To `C/C(N)=C(/C#N)C(=O)CSc1nn(-c2ccc(Cl)cc2)c(=S)s1` belongs 12.9%; to `COC(=O)c1ccccc1NC(=O)c1cc2n(n1)C(C(F)F)CC(C(F)F)N2` (stereo not drawn), 14%.
Regarding `CCn1c(SCC(=O)Nc2ccc3c(c2)OCCO3)nnc1-c1ccco1`, the “hERG current change (%, negative = inhibition) at 10uM” value is reported as -25.9%.
With `COc1ccc(N2CCN(c3cc(C)c4ccccc4n3)CC2)cc1`, the “hERG current change (%, negative = inhibition) at 10uM” value is reported as 3.95%.
As for `Br.CCCn1c(=N)n(CC(=O)c2ccc(Cl)cc2)c2ccccc21`, the “hERG current change (%, negative = inhibition) at 10uM” value is -53%.
Turning to `Br.CC(C)O.Cc1ccc(-c2csc(Nc3ccccc3)[n+]2CCc2ccccc2)cc1`, the “hERG current change (%, negative = inhibition) at 10uM” value is given as 20.5%.
Take `Cn1c(SCC(=O)Nc2ncc(C(F)(F)F)cc2Cl)nnc1-c1ccc(Cl)cc1`: the “hERG current change (%, negative = inhibition) at 10uM” value was -30.8%.
Under `O=C(Cc1ccccc1)Nc1ccc(N2CCOCC2)cc1N1CCOCC1` stands -0.646%; under `C/C=C(\C)C(=O)OC1C(C)=C2C(C1OC(=O)CCCCC)C(C)(OC(C)=O)CC(OC(=O)CCC)C1(O)C2OC(=O)C1(C)O` (stereo not drawn), -6.49%.
Consider `CCCCC[C@H]1CN(C2CCCCC2)C(=O)[C@@H]1CC(=O)NCc1ccc(OC)cc1`, for which the “hERG current change (%, negative = inhibition) at 10uM” value is given as -67.4%.
Under `Cn1c(=O)c2c(ncn2CC(=O)OCC(=O)Nc2ccccc2Cl)n(C)c1=O` stands 4.46%; under `CC(C)CN(CCCNC(=O)CN1C(=O)COc2ccc(S(=O)(=O)N3CCC(C)CC3)cc21)CC(C)C`, -2.94%; under `CCc1cccc(N(C(=O)c2csnn2)C(C(=O)NC(C)(C)C)c2ccccn2)c1` (stereo not drawn), 1.65%.
Consider `CSc1ccc(C(=O)C2CCCN(C(=O)c3cc(C)n(C)n3)C2)cc1` (stereo not drawn), for which the “hERG current change (%, negative = inhibition) at 10uM” value came to -7.88%.
Under `O=C(NCc1ccccc1)C1CCN(S(=O)(=O)N2CCCCCC2)CC1` stands -11%; under `C=CCNCC(O)COc1ccc(C(C)=O)cc1OC.O=C(O)C(=O)O` (stereo not drawn), -6.16%; under `COc1ccc(C2c3ccc(O)cc3Oc3ncn4nc(-c5ccccn5)nc4c32)cc1OC` (stereo not drawn), -71.3%.
Under `CS(=O)(=O)Nc1ccc(C(=O)NCCc2ccccc2)cc1` stands -69.6%.
To `CCN(CC)CCCN1C(=O)C(O)=C(C(=O)c2sc(C)nc2C)C1c1ccco1` (stereo not drawn) belongs -0.605%; to `OC(COC(c1ccc(Cl)cc1)c1ccc(Cl)cc1)CN1CCCC1` (stereo not drawn), -77.4%; to `COc1ccc2c(c1)C(NC(C)=O)C(=O)N2C` (stereo not drawn), -5.38%.
Take `COc1ccc2ccccc2c1CNCc1ccccn1.Cl`: the “hERG current change (%, negative = inhibition) at 10uM” value is on record as -51.8%.
